# Source: ChEMBL document CHEMBL3988442, “University of Dundee, Small-Polar-MMV Screening Library” (2021)
# Assays:
# [1] = molecular target: T1, Aspartate--tRNA(Asp/Asn) ligase (Mycobacterium tuberculosis (strain ATCC 25618 / H37Rv)) (UniProt P9WFW3); test: Assay for Asp RNA synthetase-1 from Mycobacterium tuberculosis; type: functional; set-up: scale not given: direction of the effect not stated beside the values; conditions: 30 µM; also: in the data most compounds retested in dose-response had high values
# T1 sequence (whole entry): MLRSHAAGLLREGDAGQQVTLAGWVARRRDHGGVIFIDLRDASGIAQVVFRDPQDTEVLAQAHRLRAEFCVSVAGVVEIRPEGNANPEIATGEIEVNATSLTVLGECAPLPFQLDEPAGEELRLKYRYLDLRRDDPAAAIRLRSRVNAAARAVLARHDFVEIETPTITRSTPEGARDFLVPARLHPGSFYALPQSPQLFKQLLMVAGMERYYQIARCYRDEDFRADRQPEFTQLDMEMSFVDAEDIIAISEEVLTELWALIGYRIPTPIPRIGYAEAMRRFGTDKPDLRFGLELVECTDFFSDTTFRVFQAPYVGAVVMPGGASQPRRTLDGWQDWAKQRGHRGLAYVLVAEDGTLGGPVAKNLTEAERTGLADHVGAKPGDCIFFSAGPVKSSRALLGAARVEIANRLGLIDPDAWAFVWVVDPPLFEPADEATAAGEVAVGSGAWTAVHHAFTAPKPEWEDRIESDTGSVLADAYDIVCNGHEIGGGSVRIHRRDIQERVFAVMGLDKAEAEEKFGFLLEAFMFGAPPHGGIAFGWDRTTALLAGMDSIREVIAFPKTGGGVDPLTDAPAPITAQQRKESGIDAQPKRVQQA
# [2] = molecular target: Shiga toxin 2 (Escherichia coli O157:H7) (UniProt P09385+P09386); test: E. coli 0.157:H7 Shiga Toxin SOP - stx2 screening assay; type: functional; set-up: scale not given: direction of the effect not stated beside the values; conditions: 30 µM
SMILES,Percent Effect [1] [%],Percent Effect [2] [%]
Cc1noc(Cl)c1CCC(=O)N1CCc2sccc2C1,-1.63,18.9
CN(Cc1cn2c(n1)CN(CC1CC1)CC2)Cc1ccco1,3.75,-1.46
Cc1noc(C)c1CN1CCN(CC2CC2)c2ncccc2C1,2.1,0.649
O=C(Cn1ccc2ccccc21)NCc1ccc(C(=O)O)cc1,5.27,6.55
CC(C)Oc1ncccc1CNC(=O)N1CCC1c1ccccc1 (stereo unspecified),0.589,-9.32
O=C(NCCCNCC1CNc2ccnn2C1)c1ccccc1 (stereo unspecified),0.0558,-16.8
Cc1noc(CN(Cc2ccc3c(c2)OCO3)C2CCCC2)n1,1.87,30.6
CC(C)N1CCOCC2(CN(Cc3ccco3)CCO2)C1 (stereo unspecified),1.82,5.04
O=C1NC2(CCN(Cc3cccnc3)CC2)CC1c1ccncc1 (stereo unspecified),7.31,-19.6
CCOCCC(=O)N1CCCN(Cc2csc(CC)n2)CC1,-0.742,-4.81
CC(O)CN1CCC(CNCc2ccccc2Br)CC1 (stereo unspecified),1.21,-20.4
COc1ccc(COCC(O)CNC(=O)c2cc(C)cc(C)c2)cc1 (stereo unspecified),-0.859,-16.6
Cc1ccc(-c2nc(CN3CCCC3Cn3cc(C)cn3)no2)cc1 (stereo unspecified),1.48,-24.5
N#CCCN(C(=O)CN1CCCC1c1ccsc1)c1ccccc1F (stereo unspecified),-3.67,4.76
CCOCCC(=O)N1CCCC(c2ncc[nH]2)C1 (stereo unspecified),-0.374,-22.5
Cc1cncc(C(=O)N2CCCC(C(=O)CCc3ccccc3)C2)c1 (stereo unspecified),13.2,-26.1
Cc1cc2cc(C(=O)N[C@@H]3CC[C@@H](N4CCOCC4)[C@@H]3O)ccc2o1,2.49,4.91
CC(C)c1nc2c(n1C)CCN(Cc1nc(-c3ccsc3)no1)C2,-3.99,-3.44
